Results reported in PubChem BioAssay (Tox21).
Records with an inconclusive call do not appear. Active and inactive are the calls of the source. Unless noted, the call rests on the fitted dose curve; in most records, active means well fitted curve in the direction sought with a large enough effect in the repeat runs; inconclusive means weak or mixed curves; inactive means no such curve, though single readings can be large; an effect the other way counts as inactive or inconclusive.

Legend:
[1] = biological target: Thyrotropin receptor (Homo sapiens) (UniProt P16473); assay: qHTS assay to identify small molecule agonists of the thyroid stimulating hormone receptor (TSHR) signaling pathway (AID 1224843; calls by dose curve; further: nearly all actives have a fitted effect of over 45% in size)
Thyrotropin receptor (Homo sapiens), sequence (P16473 whole entry, looked up): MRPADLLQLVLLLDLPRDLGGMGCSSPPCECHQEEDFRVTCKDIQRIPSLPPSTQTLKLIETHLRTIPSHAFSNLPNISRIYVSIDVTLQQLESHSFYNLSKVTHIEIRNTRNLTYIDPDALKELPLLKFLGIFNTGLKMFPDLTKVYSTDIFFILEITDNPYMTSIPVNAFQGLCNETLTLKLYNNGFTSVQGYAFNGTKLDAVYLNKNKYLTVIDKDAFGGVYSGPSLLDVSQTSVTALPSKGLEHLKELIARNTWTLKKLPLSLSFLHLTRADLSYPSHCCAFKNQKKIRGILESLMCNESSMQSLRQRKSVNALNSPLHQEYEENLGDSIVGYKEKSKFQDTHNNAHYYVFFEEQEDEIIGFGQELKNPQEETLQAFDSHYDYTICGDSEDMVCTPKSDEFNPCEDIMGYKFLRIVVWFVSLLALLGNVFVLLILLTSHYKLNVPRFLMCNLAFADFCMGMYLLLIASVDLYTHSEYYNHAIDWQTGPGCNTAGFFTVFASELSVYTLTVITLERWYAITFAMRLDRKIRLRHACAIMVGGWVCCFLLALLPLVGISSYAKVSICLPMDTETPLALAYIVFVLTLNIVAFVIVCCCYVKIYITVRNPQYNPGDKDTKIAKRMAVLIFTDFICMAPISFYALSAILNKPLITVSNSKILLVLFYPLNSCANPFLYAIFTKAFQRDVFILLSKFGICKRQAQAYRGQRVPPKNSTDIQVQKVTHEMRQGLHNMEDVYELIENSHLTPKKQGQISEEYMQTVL
Procedure, shortened: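 Steps: seed 800 TSHR-HEK293 cells per well; add test compound and hold 30 min at ambient temperature; dispense cAMP-d2 then anti-cAMP cryptate; incubate 1 h at ambient; measure fluorescence intensity.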

[2] = qHTS assay to identify small molecule agonists of the hypoxia (HIF-1) signaling pathway - cell viability counter screen (AID 1224844; calls by dose curve; further: nearly all actives have a fitted effect of over 50% in size)
Procedure, shortened: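 Luminescent ATP content (CellTiter-Glo, 30 min, room temperature) served as the viability measure in HRE-bla ME-180 cells exposed to compounds for 17 hrs in low-serum medium (0.5% dialyzed FBS).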

[3] = qHTS assay to identify small molecule agonists of H2AX (AID 1224845; active means well fitted activation curve with a large enough effect in the signal ratio in the repeat runs, not every such curve was filed as active; the % refers to the signal ratio)
Procedure, shortened: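 Wild-type CHO-K1 cells, plated overnight, exposed 3hr at 37C to 15 concentrations (0.76% DMSO final). Lysed, then HTRF anti-pH2AX (S139) cryptate and anti-H2AX-d2 antibodies, 24 hr room temperature; 665/620 nm emission read.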

[4] = qHTS assay to identify small molecule agonists of the hypoxia (HIF-1) signaling pathway (AID 1224846; active means well fitted activation curve with a large enough effect in the signal ratio in the repeat runs, not every such curve was filed as active; the % refers to the signal ratio)
Procedure, shortened: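 Measured by blue/green FRET after loading CCF4-AM: beta-lactamase expressed from a hypoxia response element in ME-180 cells. Test agents were delivered in DMSO and left 17 hrs; cells had been plated 5 hrs earlier in low-serum (0.5% dialyzed FBS) medium.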

[5] = qHTS assay to identify small molecule agonists of H2AX - cell viability counter screen (AID 1224847; calls by dose curve; further: top concentration of the series differs between compounds; nearly all actives have a fitted effect of over 30% in size)
Procedure, shortened: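 For this counter screen, overnight-attached CHO-K1 cells received test compounds (15 concentrations, 0.76% DMSO final); 3 hr later at 37C, CellTiter-Glo reagent was added and luminescence recorded after 30 min at room temperature.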

[6] = qHTS assay to identify small molecule antagonists of the estrogen related receptor (ERR) signaling pathway from Tox21 library (AID 1224848); further: nearly all actives have a fitted effect of over 50% in size
Procedure, shortened: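 Luminescent reporter read-out (ONE-Glo) from NTP's ERR cell line after 18 h treatment at 37 C with DMSO-dissolved Tox21 compounds; cells pre-plated 6 h beforehand at 2,000 per well.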

[7] = qHTS assay to identify small molecule agonists of the estrogen related receptor (ERR) signaling pathway from Tox21 library (AID 1224849; calls by dose curve; further: nearly all actives have a fitted effect of over 15% in size); settings: ERR reporter cell line, ONE-Glo luciferase, 18 h; at 92.4 µM (top of the series) unless noted
Procedure, shortened: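 We plated ERR reporter cells, waited 6 h, added compounds in DMSO by pin tool and incubated them 18 h at 37 C. ONE-Glo was then added and luminescence read after 30 min.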

[8] = qHTS RealTime-Glo MT Cell Viability Assay in HepG2 cells - 24 hour (AID 1224867); further: nearly all actives have a fitted effect of over 50% in size
Procedure, shortened: (§1)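 HepG2 suspension premixed with RealTime-Glo reagents is plated at 600 cells per well and left 5 h at 37 C/5% CO2. Compounds in DMSO then go in, and bioluminescence reflecting viable cell number is recorded over 40 h.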

[9] = qHTS RealTime-Glo MT Cell Viability Assay in HEK293 cells - 32 hour (AID 1224868); further: top concentration of the series differs between compounds; nearly all actives have a fitted effect of over 50% in size
Procedure, shortened: (§2)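 Reads taken at 0, 8, 16, 24, 32 and 40 h from the same wells. HEK293 cells (600/well) carried RealTime-Glo reagents from seeding, with compound added after a 5 h settle at 37 C.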

[10] = A CellTox Green Cytotoxicity Assay to monitor cytotoxicity in HEK293 cells - 0 hour (AID 1224869); further: nearly all actives have a fitted effect of over 50% in size
Procedure, shortened: (§3)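 Each value comes from one timepoint of a single continuous run in which HEK293 cells with CellTox Green were exposed to compound for up to 40 h at 37 C, dye fluorescence rising with cell death.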

[11] = A CellTox Green Cytotoxicity Assay to monitor cytotoxicity in HEK293 cells - 40 hour (AID 1224871); further: nearly all actives have a fitted effect of over 45% in size
Procedure, shortened: as §3

[12] = qHTS RealTime-Glo MT Cell Viability Assay in HEK293 cells - 16 hour (AID 1224872)
Procedure, shortened: as §2

[13] = qHTS RealTime-Glo MT Cell Viability Assay in HepG2 cells - 8 hour (AID 1224873); further: nearly all actives have a fitted effect of over 55% in size
Procedure, shortened: (§4)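 HepG2 cells (600/well) mixed with RealTime-Glo MT reagent, settled 5 h at 37 C/5% CO2 before compound addition. Nonlytic NanoLuc luminescence from viable-cell prosubstrate reduction read repeatedly during 40 h treatment at 37 C.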

[14] = qHTS RealTime-Glo MT Cell Viability Assay in HEK293 cells - 40 hour (AID 1224874); settings: RealTime-Glo luminescence; max response: active compounds read low; further: nearly all actives have a fitted effect of over 50% in size
Procedure, shortened: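 qHTS format; HEK293 cells with NanoLuc/prosubstrate reagent, 37 C/5% CO2 for 5 h pre-dosing; compounds 23 nL in DMSO; luminescence at each time point reflects viable cells.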

[15] = A CellTox Green Cytotoxicity Assay to monitor cytotoxicity in HEK293 cells - 24 hour (AID 1224875); further: nearly all actives have a fitted effect of over 45% in size
Procedure, shortened: as §3

[16] = A CellTox Green Cytotoxicity Assay to monitor cytotoxicity in HepG2 cells - 16 hour (AID 1224876); further: nearly all actives have a fitted effect of over 45% in size
Procedure, shortened: (§5)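 Continuous culture of HepG2 cells with a membrane-impermeant DNA dye; rising fluorescence marks dead cells. Compound exposure lasted up to 40 h at 37 C, with reads every 8 h from 0 h.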

[17] = qHTS RealTime-Glo MT Cell Viability Assay in HepG2 cells - 32 hour (AID 1224877); further: nearly all actives have a fitted effect of over 55% in size
Procedure, shortened: as §1

[18] = A CellTox Green Cytotoxicity Assay to monitor cytotoxicity in HepG2 cells - 40 hour (AID 1224879); further: nearly all actives have a fitted effect of over 40% in size
Procedure, shortened: as §5

[19] = qHTS RealTime-Glo MT Cell Viability Assay in HepG2 cells - 40 hour (AID 1224870); further: nearly all actives have a fitted effect of over 50% in size
Procedure, shortened: as §4

[20] = A CellTox Green Cytotoxicity Assay to monitor cytotoxicity in HepG2 cells - 24 hour (AID 1224878); further: nearly all actives have a fitted effect of over 45% in size
Procedure, shortened: as §5
On the % scale 0 is the no-effect control and ±100 the full control effect.

CCC1=C(C)CN(C(=O)NCCc2ccc(S(=O)(=O)NC(=O)NC3CCC(C)CC3)cc2)C1=O (stereo not drawn)
inactive: Potency [1] | Potency [2] | Potency [3] | outcome [4] | Potency [5] | Potency [6] | activity change, positive = activation [7] -15.8% [at 42.5 µM] | outcome [8] | Potency [9] | Potency [10] | Potency [11] | Potency [12] | outcome [13] | max response [14] -23% | Potency [15] | Potency [16] | Potency [17] | Potency [18]

CCCCCCCCCCCC(=O)OCC
inactive: Potency [1] | Potency [2] | Potency [3] | outcome [4] | Potency [5] | outcome [8] | Potency [9] | Potency [10] | Potency [19] | Potency [11] | Potency [12] | outcome [13] | max response [14] 3.23% | Potency [15] | Potency [16] | Potency [17] | Potency [20] | Potency [18]

CCCCCCCCCCCCSC#N
inactive: Potency [1] | Potency [2] | Potency [3] | outcome [4] | Potency [5] | Potency [6] | activity change, positive = activation [7] 0.292% | outcome [8] | Potency [9] | Potency [10] | Potency [19] | Potency [11] | Potency [12] | outcome [13] | max response [14] 0.323% | Potency [15] | Potency [16] | Potency [17] | Potency [20] | Potency [18]

C=CC(C)CCC=C(C)C (stereo not drawn)
inactive: Potency [1] | Potency [2] | Potency [3] | outcome [4] | Potency [5] | outcome [8] | Potency [9] | Potency [10] | Potency [19] | Potency [11] | Potency [12] | outcome [13] | max response [14] 0.513% | Potency [15] | Potency [16] | Potency [17] | Potency [20] | Potency [18]

CCC(C)CCCC(C)(C)O (stereo not drawn)
inactive: Potency [1] | Potency [2] | Potency [3] | outcome [4] | Potency [5] | outcome [8] | Potency [9] | Potency [10] | Potency [19] | Potency [11] | Potency [12] | outcome [13] | max response [14] 21.8% | Potency [15] | Potency [16] | Potency [17] | Potency [20] | Potency [18]

CCn1nc(Cc2ccccc2)cc1C1CCN(C[C@H]2C[C@H](N(C)[C@@H](C(=O)O)C(C)C)C[C@@H]2c2cccc(F)c2)CC1
inactive: Potency [1] | Potency [2] | Potency [3] | outcome [4] | Potency [5] | activity change, positive = activation [7] -18.7% | Potency [19] | Potency [11] | outcome [13] | Potency [15] | Potency [16] | Potency [17] | Potency [20]

CC(CCl)OC(C)CCl (stereo not drawn)
inactive: Potency [1] | Potency [2] | Potency [3] | outcome [4] | Potency [5] | outcome [8] | Potency [9] | Potency [10] | Potency [19] | Potency [11] | Potency [12] | outcome [13] | max response [14] -1.61% | Potency [15] | Potency [16] | Potency [17] | Potency [20] | Potency [18]
